# Test results as given in the supplement of paper PMC10681739.
# Legend:
# ETS1 [1] = molecular target: T1, ETS1 (UniProt P14921); assay: ETS1 binding intensity (PBM fluorescence), ETS1 alone (arbitrary fluorescence units); higher = stronger binding; conditions: ETS1 concentration 1 nM; RUNX1 concentration 0 nM
# T1 sequence: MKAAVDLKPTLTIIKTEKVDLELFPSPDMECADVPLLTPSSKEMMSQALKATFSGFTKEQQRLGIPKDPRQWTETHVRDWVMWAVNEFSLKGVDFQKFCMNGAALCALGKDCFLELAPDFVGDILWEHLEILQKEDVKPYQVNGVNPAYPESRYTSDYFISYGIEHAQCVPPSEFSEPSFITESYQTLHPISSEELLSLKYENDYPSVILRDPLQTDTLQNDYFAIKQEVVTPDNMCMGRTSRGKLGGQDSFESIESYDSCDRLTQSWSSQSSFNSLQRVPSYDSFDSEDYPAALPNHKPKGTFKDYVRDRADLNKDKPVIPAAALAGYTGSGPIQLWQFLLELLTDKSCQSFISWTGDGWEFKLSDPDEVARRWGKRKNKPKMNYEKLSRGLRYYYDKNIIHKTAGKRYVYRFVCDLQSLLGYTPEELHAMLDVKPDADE
# RUNX1 [2] = molecular target: RUNX1 (UniProt Q01196); assay: RUNX1 binding intensity (PBM fluorescence), RUNX1 alone (arbitrary fluorescence units); higher = stronger binding; conditions: RUNX1 concentration 2 nM; ETS1 concentration 0 nM
# RUNX1, sequence (Q01196 whole entry): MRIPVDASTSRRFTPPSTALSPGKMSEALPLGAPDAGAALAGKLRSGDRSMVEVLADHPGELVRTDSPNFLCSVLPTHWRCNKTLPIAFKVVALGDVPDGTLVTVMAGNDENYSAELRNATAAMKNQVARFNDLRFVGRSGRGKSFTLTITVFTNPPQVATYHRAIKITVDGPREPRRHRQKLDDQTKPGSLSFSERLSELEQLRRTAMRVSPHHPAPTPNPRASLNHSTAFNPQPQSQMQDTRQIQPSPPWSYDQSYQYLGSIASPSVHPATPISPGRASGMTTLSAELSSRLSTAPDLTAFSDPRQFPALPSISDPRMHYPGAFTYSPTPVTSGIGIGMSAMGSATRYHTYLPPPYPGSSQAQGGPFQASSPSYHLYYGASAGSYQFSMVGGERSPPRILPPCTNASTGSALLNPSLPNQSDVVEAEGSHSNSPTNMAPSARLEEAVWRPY
# Protocol: (§1)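 Cooperative gcPBM on 36-bp genomic probes with neighbouring ETS1 and RUNX1 sites. Recombinant human RUNX1 (2 nM) was incubated alone or with ETS1 (25 nM) and detected with anti-RUNX1 antibody plus Alexa488 secondary. Values are medians over 4 replicate spots; the RUNX1+ETS1 data were normalised to the RUNX1-only data. The probes sit in constant array flanks that are not printed.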
# ETS1 [3] = molecular target: T1, ETS1; assay: ETS1 binding intensity (PBM fluorescence) in presence of RUNX1, normalised to ETS1-only experiment (arbitrary fluorescence units); higher = stronger binding; conditions: ETS1 concentration 1 nM; RUNX1 concentration 25 nM
# RUNX1 [4] = molecular target: RUNX1 (UniProt Q01196); assay: RUNX1 binding intensity (PBM fluorescence) in presence of ETS1, normalised to RUNX1-only experiment (arbitrary fluorescence units); higher = stronger binding; conditions: RUNX1 concentration 2 nM; ETS1 concentration 25 nM
# Protocol: as §1
# 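Wherever RUNX1 binding intensity (PBM fluorescence) in presence of ETS1, normalised to RUNX1-only experiment is given: Full-length recombinant human ETS1 or RUNX1 bound to double-stranded 36-bp genomic probes on microarrays, detected by protein-specific primary antibody and Alexa488 secondary, spot fluorescence as median of four replicate spots.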
# 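Wherever RUNX1 binding intensity (PBM fluorescence), RUNX1 alone is given: Full-length recombinant human RUNX1 bound to double-stranded 36-bp genomic probes on a high-density microarray, scored as Alexa488 fluorescence per spot via anti-RUNX1 antibody, median of four replicate spots.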
Sequence,ETS1 binding intensity (ETS1 [1]),RUNX1 binding intensity (RUNX1 [2]),ETS1 binding intensity (ETS1 [3]),RUNX1 binding intensity (RUNX1 [4])
GCAATGCCGCTACCGGAAGTGCGGGTCGCGCTCCCG,26000,749,26000,1620
TCCCACATCCTGTGCTCGTGCAGTGGTTAGGCTCAA,562,793,608,2490
CTCTGCCCGCTTCCGCTGGCGGTACCTCAGAGCCGC,919,904,920,4710
TTTTCTTTCCTAGGAAGTGGTTGCTGGGTTCTGAGG,785,831,721,872
GCACTACATTTCCCAGCTTTCCTCGCGGTAAAGAGA,456,1270,429,1270
GAGGAAGAGTCTTCCTGTAACCACTAGAGGGCGCTG,592,705,663,960
GATCTTCCTGCAACCCCCCGAGACAACCACCGAACA,854,1090,887,1400
TGGCTGTGTCCCGGAAGTGGTCATAAGCTGGGTCCC,8520,730,9830,2470
TTTATCATGAATGCAGGATGTGGGCAAACTCATGAC,2860,814,5910,1140
CTCCTGTTCCGGCTCAAAGGGAAACCGCTGCTTTTC,605,1210,907,1460
CAGATCCGGCGTGGACGAAGCTCGGGAACCACAACA,353,798,456,1150
TACCAACAGGAATCTTTGGGGTCTAAACCGCAAACA,481,3800,2160,5090
TGTAAGTCACTTCCTGTCGTGGTCAGGTCTCCTCTC,8260,873,7730,2370
CTCGCCCCATTTCCCGTAAATATCAGCCACAGACCA,546,1350,464,1900
TAAGAAAAACAGTCATCCTGCGGTTTCCATTTGTGA,351,6290,1080,5090
TTTACTGAGAGGAAGTGGTTCTTGTGGGTGAAGGTC,2420,898,6070,1530
TTTACAGGAAATATCCAGAACAGGTAAACCCACAGA,778,796,1630,926
TTGCTCCCGGAAGCCCCGCCCGACCGCGGCTCCTGA,999,865,1970,1210
AGTAGGATGGGAGGAAGTGGTTTGTAAGAGGAGGAC,1780,769,2740,1480
GGACTGCGTTTCCGGACACTGCGGGTGCCGGTAGCC,1290,671,1680,1450
TTATTTCCTCTTTTTTTTTTTTTTTTTGGTTTTGCT,483,1960,440,4230

Sequence,ETS1 binding intensity (ETS1 [1]),RUNX1 binding intensity (RUNX1 [2]),ETS1 binding intensity (ETS1 [3]),RUNX1 binding intensity (RUNX1 [4])
GCTCCTGGCCCGCACTTCCGACCACACACTGGGGAC,557,1180,592,1610
GTGCCGGCGGCCGGATGTGGGCGGGGCCACGGGGAG,8590,753,16200,4170
GTCTTACTTCCTGTCCCCGCCCACCGCGACTGTCTT,2560,1740,3520,3600
CGGGTGGTGGCAGGATGTGGGTAGGGGGCCAGGCGA,2930,895,6860,2560
AGCGGCCTGGGAGGAGGATGTGGTTACGTGGAGACC,1120,996,15200,1510
GACTATGTGCTTCCGGTCTCCAATACCGCAGGAGGG,4950,981,13600,2690
CCCCTTCCCGTTCTCCGAAAGTGCGCGGGTTGGAGC,489,792,361,1230
CTTCTACTTCCTGCCCCGCCCCCAGCTGTGGTCACA,1420,1490,3150,3430
TAAATGTTTCCTAAAAGCTCTTTCATAAACCACAGT,390,970,669,884
GCCACAGCCGGAAGCAGGCTGACCACAAGTGCTAAG,1880,1310,18700,6190
CTGGTTTCCAACATCCTGTGGGCGGCCTGGTTTCAG,1260,785,1270,2210
GTGCCCCGGACCTACGGATACCACACACAGACAGGC,470,928,460,869
GGACCGGAAGTAGGTTTCTACCCGACCGCATTTTAC,12100,889,43900,2740
AACCAATCGAGCGGAGGAAACCGCGGCGTTAGCGTG,568,864,1020,840
TACAACTTGCAACGGAAACCACTTCAGGTTCATTAC,1320,847,1280,866
CTTTCGGGGGCGGAAGTTGCGGTGCATTGTAGGTTC,7760,955,20000,2800
ATTAGAGGTAGAGGAAATACCACATGCAAAGGTTTG,793,785,1090,863
CCCCTATATCACAGGATGCCGCAAACTAGTAACAGG,1610,827,2210,993
GTTTTCAAGGCAGGAAGTGGCTGTGGTGGCACGGAG,13700,789,21300,1570
TACCCAGAAAGGAAGTGGAACCTGCGGTGAGGCCCC,1130,875,5650,1950
